Assay [1] can be described thus: Caspase-3/7 induction in HepG2 cells by small molecules, qHTS assay (AID 1346978). Also: nearly all actives have a fitted effect of over 15% in size. In short, it runs like this:
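Wild-type HepG2 cells, 2,000/well, settled 5 hr at 37 C and 5% CO2, then compound-treated for 17 hr; caspase-3/7 activity read by luminescent Caspase-Glo 3/7 after 30 min at room temperature.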
Background: Quantitative high-throughput screening tests each substance at several concentrations.

Assay [2] can be described thus: Caspase-3/7 induction in CHO-K1 cells by small molecules, qHTS cell viability counter screen (AID 1346979). Also: nearly all actives have a fitted effect of over 35% in size. Also: potency is read from the fitted curve at half-maximal effect. The essentials: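 In the same wells as the caspase read, viability of compound-treated wild-type CHO-K1 cells was assessed using CellTiter-Fluor, added after 16hr at 37C and measured by fluorescence following 1hr further incubation.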
Assay [3] in a line: Caspase-3/7 induction in HepG2 cells by small molecules, qHTS cell viability counter screen (AID 1346981). Also: nearly all actives have a fitted effect of over 30% in size. Also: potency is read from the fitted curve at half-maximal effect. In short, it runs like this:
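HepG2, WT, 2,000 cells/well; 5 hr pre-incubation 37 C/5% CO2; compound pin-transferred from DMSO; 16 hr exposure; CellTiter-Fluor, 1 hr; fluorescence read.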

In assay [4] the target is Nuclear receptor subfamily 1 group I member 2 (Homo sapiens) (UniProt O75469). Nature of the assay: Human pregnane X receptor (PXR) small molecule agonists, qHTS assay (AID 1346982). Also: nearly all actives have a fitted effect of over 35% in size. Also: potency is read from the fitted curve at half-maximal effect. In short, it runs like this: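 Luciferase signal from ONE-Glo (30 min, room temperature) measured activation of hPXR-driven CYP3A4 reporter expression in PXR-Luc HepG2 cells treated with compounds for 24 hr at 37 C.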
Sequence of Nuclear receptor subfamily 1 group I member 2 (Homo sapiens) (O75469 whole entry, looked up): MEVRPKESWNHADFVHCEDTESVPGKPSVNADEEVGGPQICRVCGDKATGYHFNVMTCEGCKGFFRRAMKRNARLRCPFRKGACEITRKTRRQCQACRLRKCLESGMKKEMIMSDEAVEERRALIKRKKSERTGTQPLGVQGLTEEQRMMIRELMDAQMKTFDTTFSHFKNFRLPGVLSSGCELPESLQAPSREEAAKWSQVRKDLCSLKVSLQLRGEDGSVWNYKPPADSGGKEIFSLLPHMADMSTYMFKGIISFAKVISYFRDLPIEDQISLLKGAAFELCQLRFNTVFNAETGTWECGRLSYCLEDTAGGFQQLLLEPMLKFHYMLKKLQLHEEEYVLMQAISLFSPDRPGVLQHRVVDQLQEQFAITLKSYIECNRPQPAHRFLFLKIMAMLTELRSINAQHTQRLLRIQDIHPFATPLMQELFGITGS

The target of assay [5] is Cytochrome P450 2D6 (Homo sapiens) (UniProt P10635). Nature of the assay: Cytochrome P450 Family 2 Subfamily D Member 6 (CYP2D6) small molecule antagonists: luciferase reporter qHTS assay (AID 1671196). Also: nearly all actives have a fitted effect of over 50% in size. Also: potency is read from the fitted curve at half-maximal effect. The essentials:
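Read-out is luminescence from luciferin formed by CYP2D6 turnover of a proluciferin substrate, recorded as relative luminescence units. Reactions ran 1 h at room temperature after NADPH regeneration solution was added.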

The target of assay [6] is Cytochrome P450 2C19 (Homo sapiens) (UniProt P33261). Briefly: Cytochrome P450 Family 2 Subfamily C Member 19 (CYP2C19) small molecule antagonists: luciferase reporter qHTS assay (AID 1671197). Also: nearly all actives have a fitted effect of over 65% in size. Also: potency is read from the fitted curve at half-maximal effect. In short, it runs like this:
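Relative luminescence units recorded 20 min after the detection reagent stopped a 1 h, 37C CYP2C19 reaction on proluciferin substrate, which was started by NADPH regeneration following 10 min room-temperature compound preincubation; ketoconazole positive control.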
In general terms: Reporter assays use an easily measured gene product as a stand-in for the process of interest.

For assay [7], the target named is Cytochrome P450 2C9 (Homo sapiens) (UniProt P11712). Briefly: Cytochrome P450 Family 2 Subfamily C Member 9 (CYP2C9) small molecule antagonists: luciferase reporter qHTS assay (AID 1671198). Also: nearly all actives have a fitted effect of over 50% in size. Also: potency is read from the fitted curve at half-maximal effect. In short, it runs like this:
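P450-Glo proluciferin substrate with CYP2C9 enzyme; 10 min RT preincubation, then NADPH regeneration 1 h at 37C; luciferin detection reagent 20 min RT, luminescence in relative luminescence units.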

Assay [8] addresses Cytochrome P450 1A2 (Homo sapiens) (UniProt P05177). Nature of the assay: Cytochrome P450 Family 1 Subfamily A Member 2 (CYP1A2) small molecule antagonists: luciferase reporter qHTS assay (AID 1671199). Also: nearly all actives have a fitted effect of over 50% in size. Also: potency is read from the fitted curve at half-maximal effect. The essentials:
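P450-Glo CYP1A2, 1536-well qHTS: enzyme/proluciferin substrate + cpd (DMSO), 10 min RT; NADPH regen, 1 h RT; detection reagent, 20 min; luminescence, RLU.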

Assay [9] has as its target Voltage-gated inwardly rectifying potassium channel KCNH2 (Homo sapiens) (UniProt Q12809). Briefly: Human Ether-a-go-go-Related Gene (hERG) channel small molecule antagonists: fluorescence cell-based qHTS assay (AID 1671200).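 Also: hERG-expressing U2OS cells given a thallium stimulus after FluxOR II dye loading; series mostly up to about 77 µM; nearly all actives have a fitted effect of over 50% in size.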 The essentials: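 Quantitative HTS in hERG-U2OS cells: thallium entry through the channel reports activity, read as continuous 480/540 nm fluorescence over 2 min after stimulus addition.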
A general note: hERG is a cardiac potassium channel; its block is linked to QT prolongation.

The target in assay [10] is Cytochrome P450 3A4 (Homo sapiens) (UniProt P08684). Nature of the assay: Cytochrome P450 Family 3 Subfamily A Member 4 (CYP3A4) small molecule antagonists: luciferase reporter qHTS assay (AID 1671201). Also: nearly all actives have a fitted effect of over 50% in size. Also: potency is read from the fitted curve at half-maximal effect. The essentials: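 Inhibition of CYP3A4 is measured as loss of light: the enzyme converts a proluciferin substrate to luciferin, detected luminescently. Reaction ran 1 h at room temperature with NADPH regeneration after a 10 min compound preincubation.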
Sequence of Cytochrome P450 3A4 (Homo sapiens) (P08684 whole entry, looked up): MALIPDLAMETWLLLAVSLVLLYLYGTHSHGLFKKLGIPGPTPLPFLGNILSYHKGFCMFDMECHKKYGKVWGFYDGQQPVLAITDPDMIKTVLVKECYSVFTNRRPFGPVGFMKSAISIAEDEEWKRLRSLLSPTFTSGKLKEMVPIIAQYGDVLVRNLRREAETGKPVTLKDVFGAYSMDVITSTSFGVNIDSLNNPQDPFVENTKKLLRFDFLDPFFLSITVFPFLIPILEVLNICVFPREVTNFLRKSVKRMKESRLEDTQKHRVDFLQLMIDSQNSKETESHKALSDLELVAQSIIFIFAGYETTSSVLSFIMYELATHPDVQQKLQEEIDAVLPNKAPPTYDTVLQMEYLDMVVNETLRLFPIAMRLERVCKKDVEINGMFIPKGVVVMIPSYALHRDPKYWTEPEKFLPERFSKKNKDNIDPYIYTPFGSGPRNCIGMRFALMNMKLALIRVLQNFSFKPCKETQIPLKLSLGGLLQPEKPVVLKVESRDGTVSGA

The nature of assay [11]: Caspase-3/7 induction in CHO-K1 cells by small molecules, qHTS assay (AID 1346980). Also: nearly all actives have a fitted effect of over 15% in size. The essentials:
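Wild-type CHO-K1 cells exposed to compounds for 17hr at 37 C, 5% CO2. Caspase-3/7 activity then measured by Caspase-Glo 3/7 luminescence after 30min at room temperature.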

Where “and” joins values, the source holds several entries; their conditions need not be identical. Identical values can stand only once. Records with an inconclusive call do not appear. Some compounds were tested as several samples or in several runs, with calls that do not always agree. Calls of active or inactive are those of the source. Calls follow the shape of the dose curve; as a rule, active = well fitted curve in the direction sought with a large enough effect in the repeat runs; inconclusive = weak or mixed curves; inactive = no such curve, though single readings can be large; an effect the other way counts as inactive or inconclusive.

Drawing on PubChem BioAssay (Tox21), this text covers Potency for eleven compounds.

Sequence of Cytochrome P450 2C19 (Homo sapiens) (P33261 whole entry, looked up): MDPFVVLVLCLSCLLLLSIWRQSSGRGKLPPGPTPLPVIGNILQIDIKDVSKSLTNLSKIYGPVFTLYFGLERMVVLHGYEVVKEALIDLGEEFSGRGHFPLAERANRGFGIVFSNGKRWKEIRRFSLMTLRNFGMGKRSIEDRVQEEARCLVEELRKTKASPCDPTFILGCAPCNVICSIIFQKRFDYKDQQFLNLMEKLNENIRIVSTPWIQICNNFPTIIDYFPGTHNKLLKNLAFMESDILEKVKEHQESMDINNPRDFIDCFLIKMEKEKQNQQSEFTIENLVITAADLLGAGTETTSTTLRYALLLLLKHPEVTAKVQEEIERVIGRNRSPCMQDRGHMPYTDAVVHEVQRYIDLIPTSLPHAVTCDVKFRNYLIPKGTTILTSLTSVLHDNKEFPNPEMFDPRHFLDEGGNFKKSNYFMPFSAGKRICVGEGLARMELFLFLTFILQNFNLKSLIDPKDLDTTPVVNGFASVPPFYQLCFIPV
Sequence of Cytochrome P450 2C9 (Homo sapiens) (P11712 whole entry, looked up): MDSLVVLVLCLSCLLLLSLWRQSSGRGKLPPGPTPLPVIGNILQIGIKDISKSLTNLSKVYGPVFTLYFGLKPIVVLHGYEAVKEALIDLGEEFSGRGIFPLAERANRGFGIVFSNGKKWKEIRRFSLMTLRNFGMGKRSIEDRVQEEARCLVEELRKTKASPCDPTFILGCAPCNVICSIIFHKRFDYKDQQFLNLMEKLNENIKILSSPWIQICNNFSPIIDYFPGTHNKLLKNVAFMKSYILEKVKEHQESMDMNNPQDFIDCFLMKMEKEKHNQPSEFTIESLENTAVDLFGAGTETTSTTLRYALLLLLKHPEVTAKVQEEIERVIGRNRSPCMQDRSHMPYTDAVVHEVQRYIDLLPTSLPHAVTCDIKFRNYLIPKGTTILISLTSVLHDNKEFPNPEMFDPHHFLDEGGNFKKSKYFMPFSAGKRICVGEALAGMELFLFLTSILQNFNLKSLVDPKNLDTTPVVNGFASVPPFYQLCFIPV
Sequence of Voltage-gated inwardly rectifying potassium channel KCNH2 (Homo sapiens) (Q12809 whole entry, looked up): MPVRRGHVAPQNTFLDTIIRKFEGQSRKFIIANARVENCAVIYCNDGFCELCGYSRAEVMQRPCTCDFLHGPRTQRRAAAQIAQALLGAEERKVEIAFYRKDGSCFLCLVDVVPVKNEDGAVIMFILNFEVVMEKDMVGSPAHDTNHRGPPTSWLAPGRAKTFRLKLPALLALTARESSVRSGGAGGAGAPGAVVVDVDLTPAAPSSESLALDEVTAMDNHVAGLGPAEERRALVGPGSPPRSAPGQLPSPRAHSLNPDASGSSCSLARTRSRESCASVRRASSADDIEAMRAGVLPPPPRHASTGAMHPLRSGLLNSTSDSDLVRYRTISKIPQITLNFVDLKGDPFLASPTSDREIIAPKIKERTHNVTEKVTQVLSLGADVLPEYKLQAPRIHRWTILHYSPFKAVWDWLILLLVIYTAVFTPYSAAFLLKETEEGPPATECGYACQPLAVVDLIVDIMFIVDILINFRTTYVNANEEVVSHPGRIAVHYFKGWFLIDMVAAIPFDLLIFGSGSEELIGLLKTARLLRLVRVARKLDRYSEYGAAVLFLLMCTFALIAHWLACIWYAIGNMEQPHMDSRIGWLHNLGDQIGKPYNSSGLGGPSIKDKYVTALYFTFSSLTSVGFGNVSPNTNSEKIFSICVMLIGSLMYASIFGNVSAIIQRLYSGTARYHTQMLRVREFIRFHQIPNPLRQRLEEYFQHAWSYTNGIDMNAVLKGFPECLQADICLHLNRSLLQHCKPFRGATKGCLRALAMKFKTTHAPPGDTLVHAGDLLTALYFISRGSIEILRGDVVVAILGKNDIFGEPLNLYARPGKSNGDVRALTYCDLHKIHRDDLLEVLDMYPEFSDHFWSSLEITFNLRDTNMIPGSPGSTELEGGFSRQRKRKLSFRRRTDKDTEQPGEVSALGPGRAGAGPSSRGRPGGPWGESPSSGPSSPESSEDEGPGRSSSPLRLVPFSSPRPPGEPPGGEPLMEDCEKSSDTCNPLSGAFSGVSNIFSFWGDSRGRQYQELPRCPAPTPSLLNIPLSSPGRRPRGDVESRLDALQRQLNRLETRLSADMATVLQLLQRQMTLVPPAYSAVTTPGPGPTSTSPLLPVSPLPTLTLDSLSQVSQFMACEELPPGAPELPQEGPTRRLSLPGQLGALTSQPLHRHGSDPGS
Sequence of Cytochrome P450 1A2 (Homo sapiens) (P05177 whole entry, looked up): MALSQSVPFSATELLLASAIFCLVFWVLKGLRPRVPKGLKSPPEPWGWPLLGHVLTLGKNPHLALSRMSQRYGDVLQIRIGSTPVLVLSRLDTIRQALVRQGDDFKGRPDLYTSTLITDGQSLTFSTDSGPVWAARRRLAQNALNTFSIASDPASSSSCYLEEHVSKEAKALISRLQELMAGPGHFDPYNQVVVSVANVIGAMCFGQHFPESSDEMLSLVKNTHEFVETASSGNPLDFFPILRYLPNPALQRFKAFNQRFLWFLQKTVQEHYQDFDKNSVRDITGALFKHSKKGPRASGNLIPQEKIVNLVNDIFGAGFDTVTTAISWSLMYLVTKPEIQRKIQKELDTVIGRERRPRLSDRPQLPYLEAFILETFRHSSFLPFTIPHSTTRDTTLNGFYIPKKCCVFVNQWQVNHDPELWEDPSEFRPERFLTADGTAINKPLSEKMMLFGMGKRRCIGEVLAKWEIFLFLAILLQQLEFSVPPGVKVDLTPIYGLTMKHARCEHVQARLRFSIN
Sequence of Cytochrome P450 2D6 (Homo sapiens) (P10635 whole entry, looked up): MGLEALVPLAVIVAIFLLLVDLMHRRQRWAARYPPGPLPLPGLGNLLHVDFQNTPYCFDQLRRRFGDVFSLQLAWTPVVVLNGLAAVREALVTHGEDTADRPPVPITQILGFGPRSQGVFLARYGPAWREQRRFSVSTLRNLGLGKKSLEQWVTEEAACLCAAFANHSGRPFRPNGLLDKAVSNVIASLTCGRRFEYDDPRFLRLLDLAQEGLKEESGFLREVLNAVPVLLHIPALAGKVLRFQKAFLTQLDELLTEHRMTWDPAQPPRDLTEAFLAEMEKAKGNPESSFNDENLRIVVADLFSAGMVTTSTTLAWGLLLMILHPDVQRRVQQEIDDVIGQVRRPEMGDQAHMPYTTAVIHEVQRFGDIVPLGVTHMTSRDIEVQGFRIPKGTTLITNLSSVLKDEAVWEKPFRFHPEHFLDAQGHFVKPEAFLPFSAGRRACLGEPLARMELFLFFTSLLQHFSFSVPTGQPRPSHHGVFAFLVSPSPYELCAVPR

`COc1c2ccoc2cc2oc(=O)ccc12`: the Potency result in [1], in assay [2], in [3] and in assay [9] was “inactive” throughout. In addition, the Potency in assay [4] was 55.7 µM (active) and 21.7 µM (active); in assay [5], 4.08 µM (active) and inactive; in assay [6], 5.77 µM (active) and 8.94 µM (active); in assay [7], 2.89 µM (active) and 2.52 µM (active); in assay [8] it was 364 nM (active) and 283 nM (active); in assay [10] it was 6.47 µM (active) and 10 µM (active).

On to `C=C(CC(=O)O)C(=O)O`, for which the Potency result in [1], in assay [2], in assay [11], in [3] and in [9] was “inactive” in each case.

Take `C=CC(C)(C)C`: the Potency entry in [1], in [2], in [3], in assay [4], in [5] and in [6] was “inactive” each time. For the same compound, the Potency result in assay [7], in [9] and in assay [10] was “inactive” in each case. Further, the Potency in [8] is 44.8 µM (active).

As for `OCC(CO)(CO)CO`, the Potency result in assay [1], in [2], in assay [3], in [4], in assay [5] and in [6] was “inactive” throughout. The Potency entry in [7], in assay [8], in assay [9] and in [10] was “inactive” throughout.

In the case of `Cc1nnc(NS(=O)(=O)c2ccc(N)cc2)s1`, the Potency entry in [1], in assay [2], in [11], in assay [3], in assay [4] and in [5] was “inactive” throughout. For the same compound, the Potency result in assay [8], in [9] and in assay [10] was “inactive” throughout. For the same compound, the values for the Potency in assay [6] and in assay [7] were 39.8 µM (active) and 35.5 µM (active), respectively.

With `O=C(c1ccccc1)c1ccc(O)c(O)c1O`, the Potency result in [1], in assay [11], in assay [9] and in assay [10] was “inactive” throughout. Besides, the Potency in [2] was 69.1 µM (active) and 61.1 µM (active); in assay [3], 61.6 µM (active); in assay [4], 54.9 µM (active); in assay [5] it was 63.8 µM (active); in assay [6] it was 80.4 µM (active) and 63.3 µM (active); in assay [7], 40.3 µM (active) and 63.3 µM (active).

Take `CC1(C)C(=O)N(Cl)C(=O)N1Cl`: the Potency entry in assay [1], in assay [2], in [11], in assay [3], in assay [4] and in [5] was “inactive” throughout. Moreover, the Potency result in [7], in assay [8], in [9] and in assay [10] was “inactive” throughout. Further, the Potency in assay [6] is 71.1 µM (active).

Consider `O=Cc1ccc(CO)o1`, for which the Potency entry in assay [1], in assay [2], in [3], in [4], in [5] and in [6] was “inactive” each time. For the same compound, the Potency entry in assay [7], in [8], in assay [9] and in assay [10] was “inactive” each time.

`O=[N+]([O-])c1cc(C(F)(F)F)ccc1Cl`: the Potency entry in assay [1], in [2], in assay [11], in assay [3], in assay [4] and in assay [5] was “inactive” in each case. Moreover, the Potency entry in assay [6], in assay [7], in [8], in assay [9] and in [10] was “inactive” in each case.

On to `COc1ccc2cc3[n+](cc2c1OC)CCc1cc2c(cc1-3)OCO2`, for which the Potency entry in assay [1], in assay [2], in [4], in [7] and in assay [9] was “inactive” in each case. Moreover, the Potency in [3] was 54.9 µM (active); in assay [5], 180 nM (active) and 2.19 µM (active); in [6], 20.2 µM (active) and inactive; in assay [8], 25.4 µM (active) and 14.4 µM (active).

In the case of `NC(N)=S`, the Potency entry in assay [1], in assay [2], in assay [3], in assay [4], in assay [5] and in assay [7] was “inactive” throughout. For the same compound, the Potency result in assay [8], in [9] and in assay [10] was “inactive” in each case. Further, in assay [6], the Potency is 39.1 µM (active).
